Screens from PubChem.
FBW7 act = activators of human E3 ligase FBW7; normalized activity (activation), % at 26.1 µM; hit rate 0.13% among 650,000; AlphaScreen FBW7–phospho-cyclin E peptide binding, activator screen; AID 1259310; in the data active = normalized activity above about 1.9%;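 also: purified mutant Fbw7 with reduced substrate affinity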
TEAD-YAP block = TEAD-YAP interaction inhibition; HEK-TIYL cells, TEAD-Gal4/YAP UAS-luciferase luminescence; inhibition, % at 9.12 µM; hit rate 1.4% among 640,000; AID 1259422; in the data active = inhibition above about 32%;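 also: 0% = median of test compound wells and 100% = reference inhibitor wells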
GPR151 ag = activates the human receptor GPR151; PathHunter beta-arrestin GPR151 cells, luminescence; activation, % at 11.2 µM; hit rate 1% among 650,000; in the data active = activation above about 4.9%;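 also: 0% = median of compound wells and 100% = cells with positive control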
MITF inh = blocks human microphthalmia-associated transcription factor | O75030 | AlphaScreen MITF homodimerization, bead proximity signal | inhibition, % at 2.6 µM | hit rate 0.91% among 650,000 | AID 1259374; in the data active = inhibition above about 50%;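 also: 0% = vehicle wells with protein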
Target sequence (O75030 whole entry, looked up): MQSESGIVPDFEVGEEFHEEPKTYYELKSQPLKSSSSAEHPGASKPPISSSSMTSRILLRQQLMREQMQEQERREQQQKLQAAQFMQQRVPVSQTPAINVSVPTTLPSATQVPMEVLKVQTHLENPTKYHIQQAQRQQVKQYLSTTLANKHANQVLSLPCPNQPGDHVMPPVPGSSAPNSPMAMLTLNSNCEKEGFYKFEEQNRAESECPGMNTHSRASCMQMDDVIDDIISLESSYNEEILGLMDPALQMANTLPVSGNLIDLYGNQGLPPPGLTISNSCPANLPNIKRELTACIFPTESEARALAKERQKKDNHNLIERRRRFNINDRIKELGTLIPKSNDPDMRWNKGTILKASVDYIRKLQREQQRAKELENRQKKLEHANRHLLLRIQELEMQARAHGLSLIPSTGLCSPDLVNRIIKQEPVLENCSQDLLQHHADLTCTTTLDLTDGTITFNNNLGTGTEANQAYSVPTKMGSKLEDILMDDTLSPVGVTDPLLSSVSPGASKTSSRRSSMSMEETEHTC
GPR151 confirm = human GPR151 activation, confirmation screen | shares compounds with GPR151 ag | GPR151 PathHunter beta-arrestin cells, luminescence, 90 min; % of EA-reagent control over plate median | activation, % at 11.2 µM | 6,700 tested, under 10 active | AID 1508609;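 active = mean percent activation across replicates above the confirmation screen cutoff of 4.91%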
GPR119 ag = activates human GPR119 in a GPR151 counter-screen | AID 1508611 | shares compounds with GPR151 ag | GPR119 PathHunter beta-arrestin cells, luminescence, 90 min; 0 = compound-well median, 100 = enzyme-acceptor control | activation, % at 11.2 µM | hit rate 0.3% among 6,700;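 active = mean percent activation in the counterscreen above 29.09%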;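 also: counterscreen on off-target GPR119 to flag nonselective hits from the GPR151 activator screen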
An asterisk follows results filed as active; nt = no result given; ! = not confirmed by another sample. In the library only some 3.5% were active in any assay of this set; here they are far more common.

SMILES | FBW7 act | TEAD-YAP block | GPR151 ag | MITF inh | GPR151 confirm | GPR119 ag
Cc1cc(C)cc(OCC(=O)NNC(=O)COc2cc(C)cc(C)c2)c1 | 0 | 1 | -1 | -8 | nt | nt
COc1ccc(OCc2cc(C(=O)N[C@H]3CCCCNC3=O)no2)c(Cl)c1 | 0 | -47 | 5.0* | 1 | 0 | 0
CCOC(=O)C1CCN(Cc2c(Cl)cccc2Cl)CC1 | 0 | -16 | 0 | 28 | nt | nt
c1ccc2c(OCCCCN3CCOCC3)cccc2c1 | 0 | -19 | -1 | 27 | nt | nt
COc1ccc(OC)c(NS(=O)(=O)c2ccc(C(C)(C)C)cc2)c1 | 0 | 7 | 1 | 15 | nt | nt
COC(=O)NNC(=S)NCc1ccc(C)cc1 | 0 | 0 | 5.6* | -2 | -1 | -11
CC(=O)N1c2ccccc2NC2=C(C(=O)CC(C)(C)C2)C1c1ccccn1 (stereo not drawn) | 0 | -9 | 5.2* | -21 | 0 | 8
COc1ccc(N/C=C/C(=O)c2ccc(OC)c(OC)c2)cc1 | 0 | -6 | 1 | -8 | nt | nt
O=C(NCC1CCC2(CCN(Cc3ccccc3)CC2)O1)c1cc2c([nH]c1=O)CCCC2 (stereo not drawn) | 0 | -4 | 0 | -11 | nt | nt
Cc1ccc(-c2nc3ccccc3s2)cc1NC(=O)c1ccccc1F | 0 | -31 | 1 | -9 | nt | nt
CCCCN(CCCC)c1nc(C)cc(=O)[nH]1 | 0 | 5 | 5.1*! | -5 | 0 | -1
Cc1cnc(C(=O)N2CCCC(c3nc(C)ncc3-c3ccncc3)C2)cn1 (stereo not drawn) | 0 | -18 | -1 | 14 | nt | nt
O=S(=O)(CCN1CCc2nc(-c3cccnc3)nc(N3CCCC3)c2C1)c1ccccc1 | 0 | 11 | 8.4* | 5 | -1 | -16
S=C(NCc1ccncc1)Nc1cccc(Cl)c1 | 0 | 3 | 1 | -14 | nt | nt
COc1cc(C(=O)Nc2ccc(F)cc2F)cc(OC)c1OC | 0 | -9 | 0 | -19 | nt | nt
CCn1c(=N)n(CC(=O)c2ccc(C)cc2)c2ccccc21 | 1 | -17 | -1 | 7 | nt | nt
S=C(NCCN1CCOCC1)NNc1ncnc2sc(-c3ccccc3)cc12 | 0 | -24 | -2 | 4 | nt | nt
C=CCOc1ccccc1CN1CCc2nncn2CC1 | 0 | -3 | 7.4* | 5 | 0 | 4
O=C(COC(=O)c1cnc(Cl)c(Cl)c1)COC(=O)c1cnc(Cl)c(Cl)c1 | 0 | 15 | -2 | 15 | nt | nt
NC1=NN2C(=CSC2c2ccc(F)cc2)S1 (stereo not drawn) | 0 | 2 | 1 | 3 | nt | nt
CCN1CCN(Cc2nnnn2Cc2ccco2)CC1 | 0 | 17 | -1 | 10 | nt | nt
Cc1nn(C(=O)Cn2ccc([N+](=O)[O-])n2)c(C)c1I | 1 | 5 | 5.3* | 3 | 0 | 1
CS(=O)(=O)N(Cc1ccccc1Cl)c1ccc(C(=O)N2CCCC2)cc1 | 0 | 2 | 9.2* | 14 | 0 | -1
O=C(Nc1ccc2sccc2c1)c1ccc([N+](=O)[O-])s1 | 0 | -50 | 0 | 2 | nt | nt
Cn1c(=NC(=O)c2ccc(-n3ccnc3)c([N+](=O)[O-])c2)sc2ccccc21 | 0 | -45 | 0 | 23 | nt | nt
SMILES | FBW7 act | TEAD-YAP block | GPR151 ag | MITF inh | GPR151 confirm | GPR119 ag
Cc1ccc(OCC(=O)Nc2ccc(C(N)=O)cc2)c([N+](=O)[O-])n1 | 0 | 2 | -1 | 10 | nt | nt
CC12CCc3ccccc3C1(C)OC(=O)O2 (stereo not drawn) | 0 | 12 | -1 | 5 | nt | nt
CCOc1ccc(C(=O)CCNCCC(=O)O)cc1 | 0 | 1 | 0 | 6 | nt | nt
CC(=O)c1oc2ccccc2c1NC(=O)CN1CCCCC1 | 0 | -5 | 5.6* | 6 | 1 | -9
NN1C(=O)c2ccccc2NC1C1CC=CCC1 (stereo not drawn) | 1 | -11 | 20* | 16 | -1 | -9
CCOc1ccccc1/C=N/NC(=O)CCc1n[nH]c(=O)[nH]c1=O | 0 | 9 | 2 | 12 | nt | nt
CN(C)c1ccc(C(=S)N2CCOCC2)cc1 | 0 | 0 | 9.7* | -3 | 0 | -7
Nc1ccc(-c2nc3ccccc3s2)c(Cl)c1 | 0 | -1 | 0 | -2 | nt | nt
CCOC(=O)N1CCN(CC(O)COc2ccc([N+](=O)[O-])cc2)CC1 (stereo not drawn) | 0 | -4 | 5.4* | -12 | 1 | 19
CC(=O)Nc1cccc(NC(=S)NC(NC(C)=O)C(Cl)(Cl)Cl)c1 (stereo not drawn) | 0 | -3 | -1 | -6 | nt | nt
Cc1c(C(=O)NCC2CCCO2)oc2ccc3c(c12)C=CC(C)(C)O3 (stereo not drawn) | 0 | -73 | 10* | 11 | -1 | -2
CCC(=O)Nc1cccc(NC(=O)COc2ccc([N+](=O)[O-])cc2)c1 | 0 | 3 | 12* | 8 | 0 | -2
CC1(C)CC(NC(=S)Nc2ccccc2F)CC(C)(C)N1 | 0 | -2 | 8.3* | 10 | -1 | -6
Cc1ccc(N(CC(O)Cn2c3ccccc3c3ccccc32)S(=O)(=O)c2ccccc2)cc1 (stereo not drawn) | 0 | 10 | 6.2* | -1 | 1 | 15
O=C(NCc1ccc(Cl)cc1)C1CCC(Cn2c(=S)[nH]c3ccsc3c2=O)CC1 (stereo not drawn) | 0 | -4 | 7.0* | 6 | 1 | 14
CCC(=O)Oc1cc2c(C(=O)OC(C)C)c(C)oc2cc1Br | 0 | -44 | 8.2* | -6 | 1 | 17
O=C(N/N=C/c1cccc(O)c1)c1ccc(Br)o1 | 0 | -25 | 8.3* | -1 | -4 | -31
COc1ccc(C(=O)Nc2sccc2C(N)=O)c(OC)c1 | 0 | -17 | 0 | 5 | nt | nt
CC(=O)N1CCCN(c2nc(CN3CCCC(C)C3)nc3c(C)cccc23)CC1 (stereo not drawn) | 0 | -24 | 0 | -10 | nt | nt
O=c1[nH]c(N2CCCCC2)nc2c1CN(Cc1cccnc1)CC2 | 0 | -1 | 0 | -6 | nt | nt
NC1=NN(c2ccccc2)C(=O)C1 | 0 | 6 | 0 | 0 | nt | nt
CCn1cc(C(=O)N2Cc3ccc(OC)cc3OC(C)C2)cn1 (stereo not drawn) | 0 | 21 | 0 | 2 | nt | nt
CC(C)(C)c1ccc(OCC(O)CNC2CCCC2)cc1 (stereo not drawn) | 0 | -2 | 12* | -7 | 0 | 15
CCN1CCN(c2ccc(N3CCN(C(=O)c4ccc(OC)cc4)CC3)nn2)CC1 | 0 | 1 | -1 | -5 | nt | nt
CCOC(=O)c1c(C)oc2ccc(N(C(=O)c3ccc(C)cc3)S(=O)(=O)c3ccc(C)cc3)cc12 | 0 | -7 | 5.0* | 5 | 1 | -3
COc1ccc(-c2cccc(C(=O)NCCN(C(C)C)C(C)C)n2)cc1 | 0 | 6 | 8.8* | -3 | 0 | 3
Cc1ccccc1CN1CCc2nnc(CCNC(=O)C3CCCO3)n2CC1 (stereo not drawn) | 0 | 7 | 2 | 2 | nt | nt
